Some test systems named below: NCI-H23 lung; NCI-H226 lung; NCI-H322M lung; HOP-62 NSCLC; NCI-H460 lung; HOP-92 NSCLC; NCI-H522 lung; A549/ATCC NSCLC; 786-0 renal; COLO 205 colon; DU-145 prostate; K-562 leukemia; MALME-3M melanoma; MDA-MB-231 breast; RXF 393 renal; SF-268 CNS; SF-295 CNS; SF-539 CNS; UACC-257 melanoma; M14 melanoma.
Common to all, as to assay: NCI-60 one-dose screen, 48 h (100 = growth as untreated, 0 = no growth, -100 = all killed)
Common to all, as to conditions: 10 µM unless noted

SMILES strings stand for the structures. About 83,000 compounds went through this panel and 20% of them were active in at least one assay; those are over-represented in the sample as a whole.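 Interpretation: 100, growth as untreated; towards 0, rising growth inhibition; 0, no net growth; 0 to -100, cell death. Compounds scoring below 10 were considered active.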 A number with no mark means an inactive call. Active and inactive are the calls of the source.

Growth data for 8 compounds are collected here from PubChem BioAssay (NCI).

As to `O=c1oc2ccccc2cc1-c1nn(-c2ccccc2)cc1-c1nn[nH]n1`, the growth was 101% with NCI-H23 lung; 92.8% with NCI-H226 lung; 100% in the experiment on NCI-H322M lung; 90.8% in the experiment on HOP-62 NSCLC; 105% in the experiment with NCI-H460 lung; 92.2% in the experiment with HOP-92 NSCLC. In addition, the growth in the experiment with NCI-H522 lung was 94.6%; in the experiment with A549/ATCC NSCLC, 97.7%; with 786-0 renal, 104%; in the experiment on COLO 205 colon it was 108%; in the experiment on DU-145 prostate, 113%; in the experiment with K-562 leukemia it was 103%. Moreover, the growth with MALME-3M melanoma is 90%; with MDA-MB-231 breast it was 94.7%; in the experiment on RXF 393 renal, 99.4%; with SF-268 CNS, 103%; with SF-295 CNS, 99.7%; with SF-539 CNS it was 97.4%. In addition, the growth in the experiment with UACC-257 melanoma is 100%; in the experiment with M14 melanoma it was 98.2%.
For the compound `CCN(CC)CCCC(Cc1ccccc1)Nc1c2ccc(Cl)cc2nc2ccc(OC)cc12` (stereo not given), the growth in the experiment with NCI-H23 lung is 67.1%; with NCI-H226 lung, 84.4%; with NCI-H322M lung, 9.3% (active); with HOP-62 NSCLC, 67.3%; in the experiment with NCI-H460 lung, 28.6%; with HOP-92 NSCLC, -4.73% (active). In addition, the growth with NCI-H522 lung is 1.88% (active); in the experiment with A549/ATCC NSCLC, 39.3%; in the experiment with 786-0 renal it was -22.6% (active); in the experiment on COLO 205 colon it was -42.3% (active); in the experiment with DU-145 prostate, 62.3%; with K-562 leukemia, -39.2% (active). Further, the growth in the experiment on MALME-3M melanoma was -78.3% (active); in the experiment with MDA-MB-231 breast, -31.3% (active); with RXF 393 renal, -51.7% (active); in the experiment with SF-268 CNS it was 51.9%; with SF-295 CNS, -37.9% (active); in the experiment on SF-539 CNS, -87.5% (active). Also, the growth was -40.8% (active) with UACC-257 melanoma and -76.9% (active) in the experiment on M14 melanoma.
For the compound `COc1cccc(CNc2c3ccccc3nc3ccccc23)c1OC`, the growth in the experiment with NCI-H23 lung is 32.4%; in the experiment on NCI-H226 lung it was 51.6%; in the experiment with NCI-H322M lung it was 41.6%; in the experiment on HOP-62 NSCLC, 51.2%; in the experiment with NCI-H460 lung it was 11.6%; in the experiment on HOP-92 NSCLC, -2.4% (active). Further, the growth with NCI-H522 lung was 40.1%; with A549/ATCC NSCLC it was 30.3%; in the experiment with 786-0 renal it was 38.8%; in the experiment on COLO 205 colon it was 21.5%; in the experiment on DU-145 prostate, 41.7%; with K-562 leukemia it was 15.5%. The growth in the experiment with MALME-3M melanoma was 50.6%; in the experiment on MDA-MB-231 breast, 41.9%; with RXF 393 renal, 29.9%; in the experiment with SF-268 CNS, 61.7%; with SF-295 CNS, 33%; in the experiment on SF-539 CNS, 18.9%. Further, the growth in the experiment on UACC-257 melanoma is 54.8%; with M14 melanoma, 34.5%.
With `Nc1[nH]nc2nc(-c3ccccc3)n3c4ccccc4nc3c12`, the growth in the experiment with NCI-H23 lung is 99.9%; with NCI-H226 lung it was 95.6%; with NCI-H322M lung, 93%; with HOP-62 NSCLC, 95.7%; in the experiment with NCI-H460 lung, 93%; in the experiment with HOP-92 NSCLC, 122%. Besides, the growth with NCI-H522 lung was 82.7%; in the experiment with A549/ATCC NSCLC it was 101%; in the experiment with 786-0 renal, 106%; with COLO 205 colon, 112%; with DU-145 prostate it was 117%; in the experiment with K-562 leukemia, 106%. The growth was 108% with MALME-3M melanoma; 97.9% in the experiment on MDA-MB-231 breast; 93.9% in the experiment on RXF 393 renal; 107% with SF-268 CNS; 93.2% in the experiment on SF-295 CNS; 103% in the experiment with SF-539 CNS. The results for the growth in the experiment with UACC-257 melanoma and in the experiment with M14 melanoma were 105% and 99.5%, respectively.
Consider `CN(C)CCCn1c2c(c3cnccc3c1=O)C(=O)c1ccccc1-2`, for which the growth with NCI-H23 lung is -10.7% (active); in the experiment on NCI-H226 lung it was -13.8% (active); in the experiment on NCI-H322M lung, -7.53% (active); with HOP-62 NSCLC, -1.96% (active); in the experiment with NCI-H460 lung, -27.2% (active); in the experiment with HOP-92 NSCLC, -9.59% (active). In addition, the growth with NCI-H522 lung was -28.2% (active); in the experiment on A549/ATCC NSCLC, 11.3%; in the experiment on 786-0 renal, -4.55% (active); with COLO 205 colon, -25% (active); in the experiment with DU-145 prostate, -16.9% (active); in the experiment on K-562 leukemia it was 3.18% (active). Also, the growth with MALME-3M melanoma is -45.7% (active); in the experiment with MDA-MB-231 breast, 0.187% (active); in the experiment with RXF 393 renal it was -28.4% (active); in the experiment with SF-268 CNS, -3.3% (active); with SF-295 CNS, 6.47% (active); in the experiment with SF-539 CNS, -6.26% (active). Moreover, the values for the growth in the experiment with UACC-257 melanoma and in the experiment with M14 melanoma were -26.8% (active) and -47.9% (active), respectively.
`CN(C)CCCC1(c2ccc(F)cc2)OCc2cc(-c3csc4ccccc34)ccc21` (stereo not given): the growth was 48.2% in the experiment on NCI-H23 lung; 87.3% with NCI-H226 lung; 27% with NCI-H322M lung; 39.2% with HOP-62 NSCLC; -89.9% (active) in the experiment with NCI-H460 lung; 26.4% with HOP-92 NSCLC. The growth in the experiment on NCI-H522 lung is 7.99% (active); with A549/ATCC NSCLC it was 24.4%; in the experiment with 786-0 renal it was 52.8%; in the experiment with COLO 205 colon, -67.8% (active); in the experiment with DU-145 prostate it was -0.822% (active); in the experiment on K-562 leukemia, -31.8% (active). The growth is -92.1% (active) in the experiment on MALME-3M melanoma; 10.6% with MDA-MB-231 breast; 4.01% (active) in the experiment with RXF 393 renal; 38.6% in the experiment with SF-268 CNS; -52% (active) in the experiment on SF-295 CNS; -81.7% (active) in the experiment with SF-539 CNS. Further, the growth was -48% (active) in the experiment with UACC-257 melanoma and -57% (active) in the experiment on M14 melanoma.
In the case of `CCn1cc(Cc2cc(C(=O)Nc3cc4cc(OC)c(OC)cc4c(C)n3)ccc2Cl)cn1`, the growth in the experiment on NCI-H23 lung was 52%; in the experiment on NCI-H226 lung, 30.8%; with NCI-H322M lung it was 102%; in the experiment on HOP-62 NSCLC it was 39.8%; in the experiment on NCI-H460 lung, 76.3%; in the experiment with HOP-92 NSCLC, 47.1%. The growth was 17.6% in the experiment with NCI-H522 lung; 38.9% in the experiment with A549/ATCC NSCLC; 51.7% in the experiment with 786-0 renal; 46.4% in the experiment with COLO 205 colon; 55.3% with DU-145 prostate; 34.4% with K-562 leukemia. The growth with MALME-3M melanoma was 63.4%; with MDA-MB-231 breast, 36.3%; in the experiment on RXF 393 renal, 73.2%; in the experiment on SF-268 CNS it was 49.3%; in the experiment on SF-295 CNS, 39.7%; with SF-539 CNS, 8.23% (active). Moreover, the results for the growth in the experiment with UACC-257 melanoma and with M14 melanoma were 40.9% and 32.6%, respectively.
For the compound `O=C1C(Cl)=C(Nc2ccccc2)C(=O)c2ccccc21`, the growth in the experiment with NCI-H23 lung is -34.3% (active); with NCI-H226 lung, 95.5%; in the experiment on NCI-H322M lung it was 92.5%; with HOP-62 NSCLC, 101%; in the experiment on NCI-H460 lung, 81.1%; in the experiment with HOP-92 NSCLC, -94.4% (active). The growth with NCI-H522 lung is -86.2% (active); in the experiment on A549/ATCC NSCLC, 90.8%; with 786-0 renal it was 31.9%; with COLO 205 colon, 14%; with DU-145 prostate, 87.3%; in the experiment on K-562 leukemia, -14.8% (active). In addition, the growth is -79.5% (active) in the experiment on MALME-3M melanoma; -67.5% (active) with MDA-MB-231 breast; -89.3% (active) in the experiment on RXF 393 renal; -45.7% (active) in the experiment with SF-268 CNS; 90% in the experiment with SF-295 CNS; 44.9% with SF-539 CNS. Also, the growth with UACC-257 melanoma was -79% (active); with M14 melanoma it was -69.4% (active).
